Screens as filed in PubChem.
3CLpro inhibitor: SARS-CoV 3CLpro protease inhibition; recombinant SARS-CoV 3CLpro, quenched FRET peptide cleavage; inhibition, % at 6 µM; 290,000 tested, 0.14% active; AID 1706; in the data active = inhibition above about 12%
Yp Topo-I inh: inhibitors of Yersinia pestis topoisomerase I | Y. pestis Topo-I cleavage product accumulation, plate reader | activity, % at 10 µM | 360,000 tested, 0.064% active; in the data active = activity above about 50%, passing the limit was not always enough
MazEF act: MazEF (E. coli) toxin RNase activation; P0AE70; FAM/BHQ RNA-DNA oligo cleavage fluorescence, 5 h; activation, % at 20 µM; 350,000 tested, 0.32% active; in the data active = activation above about 50%
Target sequence (P0AE70 whole entry, looked up): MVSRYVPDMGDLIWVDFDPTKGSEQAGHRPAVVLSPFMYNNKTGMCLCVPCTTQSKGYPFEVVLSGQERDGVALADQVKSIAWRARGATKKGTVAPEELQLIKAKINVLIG
Mtb BioA inh: blocks M. tuberculosis BioA enzyme activity; purified M. tuberculosis BioA enzyme, plate reader; inhibition, % at 9.99 µM; 360,000 tested, 0.096% active; AID 602481; in the data active = inhibition above about 40%
BJeLR lethal: BJeLR cell viability loss | BJeLR (HRASV12) viability, CellTiter-Glo ATP luminescence, 48 h | inhibition, % (no concentration beside the values) | 300,000 tested, 0.17% active | AID 1554; in the data active = inhibition above about 50%
PfHsp40 yeast: compounds rescuing yeast from Plasmodium falciparum HSP40 toxicity. S. cerevisiae expressing PfHsp40, growth rescue, ATP luminescence. growth rescue, % at 12.5 µM. 340,000 tested, 0.68% active; in the data active = growth rescue above about 28%, passing the limit was not always enough;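 note: yeast W303a lacking pdr1 and pdr3 grown in galactose medium; growth measured after three days at 30 °C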
Numbers stand for hits; i = inactive; nt = no result shown. An excerpt weighted towards active compounds, which were near 1.1% of everything screened.

SMILES	3CLpro inhibitor	Yp Topo-I inh	MazEF act	Mtb BioA inh	BJeLR lethal	PfHsp40 yeast
CCNC(=O)C[C@H]1CC[C@H]2[C@@H](COC[C@@H](O)CN2C(=O)C2CCOCC2)O1	nt	nt	nt	i	nt	nt
Cc1ccc(S(=O)(=O)c2cc3c(=O)n4cccc(C)c4nc3n(C3CCCCC3)c2=N)cc1	i	i	52.5	i	i	i
O=C(c1ccccc1F)N1CCN(S(=O)(=O)c2ccc3ccccc3c2)CC1	i	i	i	i	i	30
CCCN1C[C@H](C)[C@H](OC)CN(C)C(=O)c2cc(NS(=O)(=O)c3cn(C)cn3)ccc2OC[C@@H]1C	nt	nt	nt	i	nt	nt
COc1ccc(C2=CC(=O)C[C@H](c3ccc(OC)cc3)C2)cc1	nt	i	i	i	nt	i
Cc1cc(C)nc(SCc2ccc(C(=O)N/N=C/c3ccc(C(=O)O)cc3)cc2)n1	i	i	i	nt	i	i
O=C(CCl)N(c1ccccc1)c1ccccc1	i	i	i	nt	i	i
CC(=O)c1cc(NC(=O)c2cccc(C(F)(F)F)c2)c(=O)oc1C	i	i	i	nt	i	i
CC(C)(C)c1cc(NCc2ccccn2)n2ncc(-c3ccccc3)c2n1	i	i	i	nt	i	52
Cc1cccc(NC(=O)c2ccccc2O)c1C	i	i	i	nt	i	57
O=C(CN1C(=O)/C(=C/c2cccc(Br)c2)SC1=S)NCCCN1CCOCC1	i	i	i	i	i	i
CCN(CC)c1ccc2cc(C(=O)NNC(=O)c3ccc(S(=O)(=O)N4CCCCC4)cc3)c(=O)oc2c1	i	i	75	i	i	i
CCCOc1ccc(C(=O)NNC(=S)NC(=O)CC)cc1	i	i	i	nt	i	115
CCc1cc(-c2[nH]ncc2-c2ccc([N+](=O)[O-])cc2)c(O)cc1OC	i	i	i	i	i	360
C[C@@H]1CCCCO[C@H](CN(C)C(=O)CCC(F)(F)F)[C@H](C)CN([C@@H](C)CO)C(=O)c2cc(NC(=O)CCCN(C)C)ccc2O1	nt	nt	nt	i	nt	nt
CCOC(=O)C1CCN(S(=O)(=O)c2cccc3nonc23)CC1	i	i	i	i	i	i
N#C/C(=C\c1cccs1)C(=O)c1ccccc1Cl	i	nt	i	nt	63	nt
CO[C@@H]1CN(C)C(=O)c2cc(NS(C)(=O)=O)ccc2OC[C@@H](C)N(CC2CCOCC2)C[C@@H]1C	nt	nt	nt	i	nt	nt
O=c1[nH]nc(CNc2ccc(O)cc2)c2ccccc12	i	i	444	i	i	i
CCCCn1c(O)c(/C=C/C=C/C=Nc2ccccc2)sc1=S	i	i	i	nt	i	42
COc1ccc(NC(=O)N(C)C[C@H]2OCCCC[C@@H](C)Oc3ccc(NC(=O)C4CCCCC4)cc3C(=O)N([C@H](C)CO)C[C@H]2C)cc1	nt	nt	nt	i	nt	nt
CCOC(=O)/C(=C/c1ccc(OC(=O)c2ccccc2)cc1)C(C)=O	i	i	i	i	i	312
Cc1ccc(NC2(c3nnnn3-c3c(C)cccc3C)CCCCC2)cc1	i	i	i	nt	i	66
N#Cc1c(-c2ccccc2F)cc(C2CC2)nc1SCC(=O)c1cccs1	i	i	65	i	i	i
O=C(COc1ccccc1)Nc1ccc(S(=O)(=O)N2CCCCCC2)cc1	i	i	i	i	i	i
SMILES	3CLpro inhibitor	Yp Topo-I inh	MazEF act	Mtb BioA inh	BJeLR lethal	PfHsp40 yeast
CC(NC(=S)NC1CCC(C(C)(C)C)CC1)c1ccccc1 (stereo not drawn)	i	i	i	i	i	71
COc1ccc(C2=CC(=O)C=CC2=O)cc1	i	nt	nt	i	99	i
O=C(Nc1ccc(Cl)cc1Cl)c1cc2ccccc2o1	i	i	i	i	i	i
O=C(c1cccnc1)N1C[C@H]2[C@@H](c3ccccc31)[C@@H](CO)N2Cc1ccc2c(c1)OCO2	nt	nt	nt	i	nt	nt
O=C(OCC#CCSc1nnc(-c2ccc(Br)cc2)o1)c1cccs1	i	i	i	nt	i	i
Cc1ccc(S(=O)(=O)N(C)CC(=O)O/N=C(\N)c2ccccn2)cc1	i	i	61	nt	i	i
CCCCCCSc1cccc(-c2nc3ccc(Cl)cn3c2NCCCC)c1	nt	i	i	i	nt	i
C[C@H](CO)N1C[C@H](C)[C@@H](CN(C)CC2CCOCC2)Oc2ncc(C3=CCCCC3)cc2C1=O	nt	nt	nt	i	nt	nt
CC(C)(C)C(O)C(Cc1ccccc1Cl)n1cncn1 (stereo not drawn)	i	i	i	i	i	276
C[C@@H]1CN([C@H](C)CO)C(=O)c2cc(NC(=O)C3CCCCC3)ccc2O[C@@H](C)CCCCO[C@@H]1CN(C)Cc1ccc(C(F)(F)F)cc1	nt	nt	nt	i	nt	nt
O=C1/C(=C/c2cccs2)CCC/C1=C\c1cccs1	i	i	i	i	i	i
Cc1nc(SCC(=O)Nc2ccc3c(c2)OCCO3)c2oc3ccccc3c2n1	i	i	54	nt	i	i
CCOC(=O)/C(=N\Nc1ccccc1[N+](=O)[O-])c1csc(N)n1	i	i	i	nt	i	i
COCCNC(=O)C[C@H]1C=C[C@H](NS(=O)(=O)c2ccc(C)cc2)[C@@H](CO)O1	nt	nt	nt	i	nt	nt
CCOC(=O)Cn1c(=O)c(-c2ccccc2NCc2ccccc2)nc2ccccc21	i	i	61	i	i	i
COc1ccc(N2CCN(C(=O)C3CCCN(S(=O)(=O)c4ccc(C)cc4)C3)CC2)cc1 (stereo not drawn)	i	i	i	i	i	i
Cc1ccnc2c1ccc1c(C)ccnc12	nt	i	i	i	nt	82
COc1cccc(NC(=O)Nc2ccc3c(c2)C(=O)N(C)C[C@@H](OC)[C@@H](C)CN(C)[C@H](C)CO3)c1	nt	nt	nt	i	nt	nt
COc1ccccc1NC(=O)NNC(=O)c1cc2ccccc2cc1O	i	i	i	i	i	i
CSc1ncccc1C(=O)N1CCN(S(=O)(=O)c2ccc3ccccc3c2)CC1	nt	i	i	i	nt	i
C[C@@]12CCC3[C@@](CCC4[C@@]3(C)CCC[C@@]4(C)C(=O)NC3CCCCC3)(CC1=O)C2 (stereo partly drawn)	nt	i	i	i	nt	i
CC(=NNC(=S)N1CCCCC1)c1ccccn1	nt	i	i	nt	nt	nt
CC(C)CCNC(=O)c1onc(CSc2ccc(F)c(F)c2)c1C(=O)NCCC(C)C	nt	i	i	i	i	37.3
c1ccc2c(c1)nc1n2CCN1CCN1CCCC1	i	i	i	i	i	44
C[C@@H]1CCCCO[C@H](CN(C)S(=O)(=O)c2ccccc2)[C@H](C)CN([C@@H](C)CO)C(=O)c2cc(NC(=O)Nc3ccc(C(F)(F)F)cc3)ccc2O1	nt	nt	nt	i	nt	nt
SMILES	3CLpro inhibitor	Yp Topo-I inh	MazEF act	Mtb BioA inh	BJeLR lethal	PfHsp40 yeast
C/C=C/c1ccc2c(c1)O[C@H](CN(C)C(=O)Nc1ccc(C(F)(F)F)cc1)[C@H](C)CN([C@H](C)CO)S2(=O)=O	nt	nt	nt	i	nt	nt
C[C@H]1CCCCO[C@@H](CN(C)Cc2ccc(C(=O)O)cc2)[C@@H](C)CN([C@@H](C)CO)C(=O)c2cc(NC(=O)c3ccncc3)ccc2O1	nt	nt	nt	i	nt	nt
Cc1ccc(N=Nc2[nH]c3ccccc3c2O)cc1	i	i	564	i	i	i
CO[C@H]1CN(C)C(=O)c2cc(NC(=O)Nc3c(C)noc3C)ccc2OC[C@@H](C)N(C)C[C@H]1C	nt	nt	nt	i	nt	nt
Cc1ccc(N(Cc2cc3cc(C)ccc3[nH]c2=O)C(=O)c2cccs2)cc1	i	i	89	nt	i	i
Cc1ccc(S(=O)(=O)N(C)C[C@@H]2Oc3ccc(NC(=O)C4CCCCC4)cc3CC(=O)N([C@@H](C)CO)C[C@@H]2C)cc1	nt	nt	nt	i	nt	nt
